According to ChEMBL document CHEMBL5724796, “Tm Shift (DSF) assay results for EUbOPEN Chemogenomics Library” (2024):
Residues, ends and D or L forms follow the SMILES beside them.

Tests used:
Conditions in all cases: Compound concentration 20.0 uM
[1] = molecular target: Tyrosine-protein kinase ABL1 (Homo sapiens) (UniProt P00519)
[2] = molecular target: Bromodomain-containing protein 4 (Homo sapiens) (UniProt O60885)
[3] = molecular target: Cyclin-dependent kinase 2 (Homo sapiens) (UniProt P24941)
[4] = molecular target: Casein kinase I isoform delta (Homo sapiens) (UniProt P48730)
[5] = molecular target: Glycogen synthase kinase-3 beta (Homo sapiens) (UniProt P49841)
[6] = molecular target: Mitogen-activated protein kinase 1 (Homo sapiens) (UniProt P28482)
[7] = molecular target: T1, Aurora kinase A (Homo sapiens) (UniProt O14965)
T1 sequence (whole entry): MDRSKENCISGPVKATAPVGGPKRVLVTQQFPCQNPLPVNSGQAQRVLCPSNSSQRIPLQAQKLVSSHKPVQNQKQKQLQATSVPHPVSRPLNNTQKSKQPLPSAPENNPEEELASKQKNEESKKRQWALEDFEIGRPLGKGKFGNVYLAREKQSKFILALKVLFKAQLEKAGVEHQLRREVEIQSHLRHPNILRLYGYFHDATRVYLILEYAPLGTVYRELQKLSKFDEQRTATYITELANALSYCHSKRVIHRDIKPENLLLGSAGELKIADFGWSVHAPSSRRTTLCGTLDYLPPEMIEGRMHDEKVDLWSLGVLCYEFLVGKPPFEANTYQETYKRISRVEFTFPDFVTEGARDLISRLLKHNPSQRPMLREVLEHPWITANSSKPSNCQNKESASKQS

[8] = molecular target: T2, Transcription intermediary factor 1-alpha (Homo sapiens) (UniProt O15164)
T2 sequence (whole entry): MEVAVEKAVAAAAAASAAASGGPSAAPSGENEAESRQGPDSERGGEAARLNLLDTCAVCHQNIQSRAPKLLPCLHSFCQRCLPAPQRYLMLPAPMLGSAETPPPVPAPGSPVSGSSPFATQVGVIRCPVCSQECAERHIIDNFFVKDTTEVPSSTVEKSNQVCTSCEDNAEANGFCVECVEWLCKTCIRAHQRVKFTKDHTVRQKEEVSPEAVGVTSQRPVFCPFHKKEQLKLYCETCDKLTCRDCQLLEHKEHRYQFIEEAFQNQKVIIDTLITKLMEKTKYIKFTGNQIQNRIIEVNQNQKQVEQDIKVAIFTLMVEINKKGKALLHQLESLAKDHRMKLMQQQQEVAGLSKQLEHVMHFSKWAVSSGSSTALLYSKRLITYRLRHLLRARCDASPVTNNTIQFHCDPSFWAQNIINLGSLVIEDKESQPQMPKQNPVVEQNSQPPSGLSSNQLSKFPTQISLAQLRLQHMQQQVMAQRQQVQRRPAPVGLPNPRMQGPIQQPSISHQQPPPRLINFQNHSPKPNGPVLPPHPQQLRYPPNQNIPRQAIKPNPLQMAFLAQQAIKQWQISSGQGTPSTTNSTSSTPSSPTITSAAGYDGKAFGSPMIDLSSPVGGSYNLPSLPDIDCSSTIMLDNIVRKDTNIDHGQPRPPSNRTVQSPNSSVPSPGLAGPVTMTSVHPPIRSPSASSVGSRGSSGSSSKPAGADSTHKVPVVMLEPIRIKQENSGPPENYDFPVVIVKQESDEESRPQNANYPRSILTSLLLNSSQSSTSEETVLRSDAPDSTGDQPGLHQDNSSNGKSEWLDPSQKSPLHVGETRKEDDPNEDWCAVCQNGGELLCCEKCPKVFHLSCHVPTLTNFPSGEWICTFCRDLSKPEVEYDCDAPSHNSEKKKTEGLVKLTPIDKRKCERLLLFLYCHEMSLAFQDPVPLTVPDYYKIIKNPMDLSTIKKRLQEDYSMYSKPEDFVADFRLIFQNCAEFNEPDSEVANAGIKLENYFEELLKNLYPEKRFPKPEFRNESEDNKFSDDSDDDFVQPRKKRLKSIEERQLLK

Chain of Mitogen-activated protein kinase 1 (Homo sapiens) (P28482 whole entry): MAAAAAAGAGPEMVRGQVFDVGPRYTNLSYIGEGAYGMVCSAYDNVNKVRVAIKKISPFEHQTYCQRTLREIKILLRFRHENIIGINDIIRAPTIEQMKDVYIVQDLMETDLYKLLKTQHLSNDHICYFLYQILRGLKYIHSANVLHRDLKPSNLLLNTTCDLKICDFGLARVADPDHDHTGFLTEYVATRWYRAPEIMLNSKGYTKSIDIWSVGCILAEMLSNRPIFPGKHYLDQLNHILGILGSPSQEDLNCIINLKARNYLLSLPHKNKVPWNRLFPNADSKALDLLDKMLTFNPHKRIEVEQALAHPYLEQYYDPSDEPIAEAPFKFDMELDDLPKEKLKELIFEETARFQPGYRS
Chain of Tyrosine-protein kinase ABL1 (Homo sapiens) (P00519 whole entry): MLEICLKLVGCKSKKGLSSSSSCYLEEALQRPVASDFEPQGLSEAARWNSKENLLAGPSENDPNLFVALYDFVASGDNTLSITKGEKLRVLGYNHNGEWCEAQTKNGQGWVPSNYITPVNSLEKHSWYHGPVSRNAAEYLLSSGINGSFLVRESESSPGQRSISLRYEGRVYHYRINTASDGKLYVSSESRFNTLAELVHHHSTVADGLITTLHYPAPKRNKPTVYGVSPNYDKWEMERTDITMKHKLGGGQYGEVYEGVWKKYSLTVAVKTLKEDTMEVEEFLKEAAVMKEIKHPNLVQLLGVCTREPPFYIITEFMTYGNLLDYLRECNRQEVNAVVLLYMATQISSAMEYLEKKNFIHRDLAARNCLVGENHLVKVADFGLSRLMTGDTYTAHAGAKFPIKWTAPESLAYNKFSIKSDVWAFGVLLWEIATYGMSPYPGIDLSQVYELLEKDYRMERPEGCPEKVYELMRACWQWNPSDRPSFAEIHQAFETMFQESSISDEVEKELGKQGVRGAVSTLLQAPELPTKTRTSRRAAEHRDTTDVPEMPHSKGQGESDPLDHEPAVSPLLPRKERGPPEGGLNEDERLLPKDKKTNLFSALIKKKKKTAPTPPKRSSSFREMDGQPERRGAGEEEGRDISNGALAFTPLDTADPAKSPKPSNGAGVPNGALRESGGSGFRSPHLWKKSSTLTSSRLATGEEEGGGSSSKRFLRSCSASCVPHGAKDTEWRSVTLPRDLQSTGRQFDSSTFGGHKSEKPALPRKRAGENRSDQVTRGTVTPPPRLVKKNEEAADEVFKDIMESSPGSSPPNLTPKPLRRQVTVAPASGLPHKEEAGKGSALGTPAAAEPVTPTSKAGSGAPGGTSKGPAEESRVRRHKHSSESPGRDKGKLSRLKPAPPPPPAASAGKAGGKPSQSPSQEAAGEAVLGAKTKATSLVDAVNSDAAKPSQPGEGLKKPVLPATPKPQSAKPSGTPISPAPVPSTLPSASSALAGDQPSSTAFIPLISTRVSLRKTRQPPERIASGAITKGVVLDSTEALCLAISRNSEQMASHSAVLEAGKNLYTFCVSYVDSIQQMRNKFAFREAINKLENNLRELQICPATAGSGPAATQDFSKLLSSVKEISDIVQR
Chain of Glycogen synthase kinase-3 beta (Homo sapiens) (P49841 whole entry, looked up): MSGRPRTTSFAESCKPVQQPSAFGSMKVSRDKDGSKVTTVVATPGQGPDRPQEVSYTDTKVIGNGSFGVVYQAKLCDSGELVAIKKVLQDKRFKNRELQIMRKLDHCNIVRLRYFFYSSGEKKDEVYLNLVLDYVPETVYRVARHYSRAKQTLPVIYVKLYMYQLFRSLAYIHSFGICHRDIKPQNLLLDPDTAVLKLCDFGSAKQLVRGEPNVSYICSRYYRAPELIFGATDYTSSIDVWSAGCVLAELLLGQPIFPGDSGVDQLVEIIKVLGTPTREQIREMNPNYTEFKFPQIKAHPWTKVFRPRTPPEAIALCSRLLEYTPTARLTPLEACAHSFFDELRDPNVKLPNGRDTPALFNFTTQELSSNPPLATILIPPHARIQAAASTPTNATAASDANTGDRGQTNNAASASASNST
Chain of Casein kinase I isoform delta (Homo sapiens) (P48730 whole entry, looked up, canonical isoform): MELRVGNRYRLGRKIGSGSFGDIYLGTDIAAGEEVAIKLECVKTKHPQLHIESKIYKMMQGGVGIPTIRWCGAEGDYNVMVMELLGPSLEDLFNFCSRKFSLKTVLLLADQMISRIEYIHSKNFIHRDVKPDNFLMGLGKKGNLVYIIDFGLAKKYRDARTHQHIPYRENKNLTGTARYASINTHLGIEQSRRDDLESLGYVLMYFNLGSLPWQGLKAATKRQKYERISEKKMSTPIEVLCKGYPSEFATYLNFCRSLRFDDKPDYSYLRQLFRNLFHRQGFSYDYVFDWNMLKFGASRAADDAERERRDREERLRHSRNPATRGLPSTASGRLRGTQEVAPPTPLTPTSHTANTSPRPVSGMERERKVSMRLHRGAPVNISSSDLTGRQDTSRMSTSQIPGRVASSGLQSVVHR

SMILES | ΔTm [1] [°C] | ΔTm [2] [°C] | ΔTm [3] [°C] | ΔTm [4] [°C] | ΔTm [5] [°C] | ΔTm [6] [°C] | ΔTm [7] [°C] | ΔTm [8] [°C]
O=C(Nc1c[nH]nc1C(=O)NC1CCNCC1)c1cc(F)cc(F)c1 | 0.13 | -1.86 | 1.26 | 1.02 | 13.9 | -0.13 | -0.72 | -0.9
C[C@H](CN[C@@H](C(=O)Nc1ccc(-c2cnn(C)c2)cn1)c1ccccc1)c1ccc(C#N)cc1 | -0.21 | -5.89 | -3.07 | 1.03 | -2.94 | -4.97 | -1.84 | -1.37
O=c1c2nnc(C3CCOCC3)n2cc(Br)n1CC1CCCC1 | 0.74 | -2.93 | 0.35 | -0.32 | -0.29 | 0.23 | -1.77 | -0.67
C[C@]12CCCN1CC1=NNC(=O)c3cc(F)cc4[nH]c2c1c34 | 0.67 | 2.16 | 2.04 | 1.06 | 8.59 | 0.1 | 1.26 | 0
COc1cc2c(NC3CCN(C)CC3)cc(-c3ccc(C)o3)nc2cc1OCCCN1CCCC1 | 0.3 | 0.18 | 0.69 | 0.17 | 0.49 | 0.01 | 0.09 | -0.54
CS(=O)(=O)c1ccc(Oc2cc(F)cc(C#N)c2)c2c1[C@H](O)[C@H](F)[C@@H]2F | 0.05 | 2.78 | 0.17 | -0.33 | -0.61 | 0.64 | -2.09 | 1.99
Cn1c(OC[C@H]2CC[C@H](C(F)(F)F)CC2)nn2c(C3CCOCC3)ncc2c1=O | 0.42 | -3.44 | -0.19 | -0.45 | 0.18 | 0.06 | -2.37 | -1.13
Cc1cc(C)nc(SCC(=O)Nc2ncc(Cc3cccc(OCc4cn(Cc5ccccc5)nn4)c3)s2)n1 | -4.58 | -6.78 | -3.98 | -2.38 | -0.77 | 0.65 | -2.36 | 3.08
Cc1cc(OCCCNCC(C)(C)C(N)=O)ccc1Cc1c(O[C@@H]2O[C@H](CO)[C@@H](O)[C@H](O)[C@H]2O)n[nH]c1C(C)C | 0.7 | -2.92 | 0.08 | -0.08 | -0.66 | 0.38 | -2.36 | 0.9
O=C(N1CCCCC1c1ccccc1)n1cc(-c2ccc(-c3cccc(CO)c3)cc2)nn1 (configuration not stated) | -2.74 | -2.31 | -2.39 | -10.5 | -1.86 | -9.96 | -5.38 | 2.17
NCCCOc1cc2ccccc2cc1C(=O)NCCOc1cc2ccccc2cc1C(=O)Nc1ccc(Cl)cc1O | 0.27 | -4.42 | -1.85 | 0.11 | -2.72 | -1.61 | -3.9 | -0.59
N#Cc1cc(F)cc(Oc2ccc3c(c2C(F)F)[C@@H](O)C(F)(F)S3(=O)=O)c1 | 0.45 | -2.84 | -0.03 | -0.34 | 0.02 | 0.16 | -2.42 | -0.94
O=C(NCCCn1ccnc1)c1cc2nc(-c3ccccc3)cc(-c3ccccc3)n2n1 | 0.26 | -2.23 | -0.13 | 0.15 | -0.59 | -2.4 | -0.86 | -0.04
Cc1ncsc1-c1ccc([C@H](C)NC(=O)[C@@H]2C[C@@H](O)CN2C(=O)[C@@H](NC(=O)CNC(=O)c2ccc(F)c(-c3ccc(N4C[C@@H](C)N(C)[C@@H](C)C4)c(NC(=O)c4c[nH]c(=O)cc4C(F)(F)F)c3)c2)C(C)(C)C)cc1 | -0.64 | -6.28 | -0.94 | 0.81 | -3.51 | -15.7 | -5.35 | 1.29
CCOC(=O)Oc1c(OC)cc(C(=O)O[C@H]2C[C@H]3CN4CCc5c([nH]c6cc(OC)ccc56)[C@@H]4C[C@H]3[C@@H](C(=O)OC)[C@@H]2OC)cc1OC | 0.54 | -2.32 | 0.27 | -0.84 | -0.14 | -0.02 | -2.27 | 0.01
CC[C@H](C)[C@H](NC(=O)[C@H](CCC(=O)O)NC(=O)[C@@H](NC(C)=O)C(C)C)C(=O)N[C@H](C=O)CC(=O)O (Ac-VEID-aldehyde) | -0.05 | -2.59 | -0.23 | -0.08 | -0.35 | -0.47 | -1.47 | -0.43
CCc1ccccc1NC(=O)CSC(=O)NNC(=O)[C@H](Cc1c[nH]c2ccccc12)NC(=O)OC(C)(C)C | 1.95 | -0.97 | -0.07 | 0.05 | 4.75 | -10.2 | 3.62 | 5.76
CCN(c1cc(-c2ccc(CN3CCOCC3)cc2)cc(C(=O)NCc2c(C)cc(C)[nH]c2=O)c1C)C1CCOCC1 | 0.22 | -1.59 | -0.42 | 0.03 | 0 | -4.86 | -1.94 | -2.54
CC(C)(O)c1ccc(N2Cc3c(ccnc3-c3ccc(F)cc3OCC(F)(F)F)C2=O)cc1 | 1.61 | -2.56 | -1.07 | 0.07 | 0.38 | -10.3 | 1.43 | -1.06
CC(C)(C)NS(=O)(=O)c1cccc2c(NC(=O)[C@H](Cc3ccccc3)NC(=O)C3CCCCC3)cccc12 | 0.13 | 1.07 | 0.3 | -1.46 | -0.2 | -10.5 | -2.29 | 2.01

SMILES | ΔTm [1] [°C] | ΔTm [2] [°C] | ΔTm [3] [°C] | ΔTm [4] [°C] | ΔTm [5] [°C] | ΔTm [6] [°C] | ΔTm [7] [°C] | ΔTm [8] [°C]
CCOCC1(COCC)CCC(c2n[nH]cc2CN(C)CCNC)CC1 | 0.58 | -1.39 | -0.06 | 0.56 | -1.08 | 0.33 | -0.08 | -1.29
COc1ccccc1[C@H]1[C@H](C(=O)O)[C@H](c2ccccc2OC)[C@H]1C(=O)Oc1cccc2ccccc12 | 0.47 | -2.56 | -0.65 | -3.09 | 0 | -0.07 | -2.4 | -2.09
NC(=O)C1CN(CCCCC(c2ccc(F)cc2)c2ccc(F)cc2)CCN1CC(=O)Nc1c(Cl)cc(N)cc1Cl (configuration not stated) | -3.72 | -1.03 | -3.44 | -5.13 | -5.78 | -8.93 | -8.05 | 4.39
Cc1noc2c1-c1ccccc1C(c1ccc(Cl)cc1)=N[C@H]2CC(N)=O | 0.53 | 8.17 | 0.94 | 0.05 | -0.25 | 0.12 | -2.42 | -0.29
CC(C)N(C(=O)c1cc(F)ccc1Oc1cncnc1N1CC2(CCN(C[C@H]3CC[C@H](NS(C)(=O)=O)CC3)CC2)C1)C(C)C | 0.57 | -1.5 | 0.13 | -0.36 | -0.7 | 0.13 | -2.37 | 0.16
COc1cc2c(NCC3CCN(C)CC3)cc(-c3ccc(C)o3)nc2cc1OCCCN1CCCC1 | -0.17 | -1.85 | 0.22 | 0.3 | -1.71 | 0.07 | 0.46 | -1.43
COc1cc(C(=O)NCC2(N(C)C)CCCC2)cc(OC)c1OCc1ccccc1 | 0.81 | -1.07 | 0.36 | -0.21 | -0.01 | 0.38 | -0.99 | 3.25
Cc1cc(/N=N/c2ccc3c(c2)CCC(=O)N3)c(N)cc1O | 2.28 | -0.4 | -0.28 | 0.68 | -0.3 | 0.09 | -0.6 | -0.66
CC(C)Oc1ccc2c(=O)[nH]c3sccc3c2c1 | 2.81 | -1.93 | 0.87 | 1.82 | 0.89 | 0.11 | -0.48 | -0.42
NC(=O)C(CCCN=C(N)CCl)NC(=O)c1ccccc1 (configuration not stated) | 0.36 | -3.15 | 0.18 | -0.56 | 0.08 | 0.22 | -2.39 | 1.03
CCn1c(=O)c(C)cn(Cc2nnc(-c3ccc(F)c(O)c3F)s2)c1=O | 0.41 | -1.52 | -0.07 | 0.26 | 0 | -0.2 | -0.34 | -0.63
CC(C)c1ccc(-c2cc(=O)c3ccccc3o2)cc1 | 1.37 | -0.23 | -0.03 | 0.58 | 0 | 0.37 | -1.77 | -0.62
CN1CCN2c3c(cccc31)[C@@H]1CN(CCCC(=O)c3ccc(F)cc3)CC[C@@H]12 | -0.01 | -0.67 | -0.01 | -0.14 | -0.53 | 0.07 | -0.26 | 0.32
O=C(NO)c1ccc(CN(c2cnccn2)c2cnccn2)cc1 | 0.4 | -1.6 | -0.02 | 0.05 | -1.38 | -0.44 | -0.32 | -1.38
Cc1cc(C)cc(Oc2ccc(CNC(=O)[C@H](C)N)cc2C)c1 | 1.83 | -1.81 | 0.25 | 0.15 | -1.22 | -0.21 | -0.6 | -1.58
O=c1[nH]c(CS[C@H]2CC[C@H](O)CC2)nc2cc(OCC3CC3)cc(F)c12 | 0.58 | -1.62 | -0.32 | -5.43 | 0 | 0.1 | -0.76 | -0.56
COc1ccc([C@@H]2CNC(=O)C2)cc1OC1CCCC1 | 0.51 | -3.17 | 0.13 | -0.19 | -0.23 | 0.08 | -2.43 | 0.65
Cc1sc(C(=O)c2cncnc2N[C@@H]2C[C@H](COS(N)(=O)=O)[C@@H](O)C2)cc1[C@@H]1NCCc2ccc(Cl)cc21 | 0.03 | -0.2 | -0.03 | -0.1 | -1.26 | 0.53 | -1.12 | 0.42
Cc1nc(-c2cnc(NC(C)C)n(C)c2=O)ccc1Oc1ccnc(-c2cnn(C)c2)c1 | 13.3 | -1.75 | 0.63 | 0.37 | -0.22 | -0.25 | 0.8 | -1.36
